Bioassay records as filed in PubChem.
GPR151 activ: human GPR151 activation | 650,000 compounds, 1% hits | PathHunter beta-arrestin GPR151 cells, luminescence | Q8TDV0 | AID 1508602 | activation, % at 11.2 µM; in the data active means activation above about 4.9%;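 further: 0% = median of compound wells and 100% = cells with positive control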
MITF primary: inhibitors of human MITF. O75030. AlphaScreen MITF homodimerization, bead proximity signal. inhibition, % at 2.6 µM. 650,000 compounds, 0.91% hits. AID 1259374; in the data active means inhibition above about 50%;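 further: 0% = vehicle wells with protein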
Target sequence (O75030 whole entry, looked up): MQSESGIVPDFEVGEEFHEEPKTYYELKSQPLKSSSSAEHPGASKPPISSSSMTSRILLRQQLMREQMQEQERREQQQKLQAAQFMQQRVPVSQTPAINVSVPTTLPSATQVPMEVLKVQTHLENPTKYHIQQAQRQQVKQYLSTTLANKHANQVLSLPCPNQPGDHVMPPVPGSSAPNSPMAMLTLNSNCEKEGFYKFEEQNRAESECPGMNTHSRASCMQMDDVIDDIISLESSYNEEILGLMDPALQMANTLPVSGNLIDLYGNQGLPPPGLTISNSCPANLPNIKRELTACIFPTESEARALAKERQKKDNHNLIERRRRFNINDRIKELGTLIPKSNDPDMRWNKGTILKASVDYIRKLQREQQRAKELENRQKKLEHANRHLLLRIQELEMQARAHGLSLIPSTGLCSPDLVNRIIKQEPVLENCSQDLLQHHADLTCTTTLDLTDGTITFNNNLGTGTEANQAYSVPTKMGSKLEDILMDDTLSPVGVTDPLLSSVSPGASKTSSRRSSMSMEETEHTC
TEAD-YAP block: TEAD-YAP interaction inhibition; HEK-TIYL cells, TEAD-Gal4/YAP UAS-luciferase luminescence; inhibition, % at 9.12 µM; 640,000 compounds, 1.4% hits; AID 1259422; in the data active means inhibition above about 32%;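 further: 0% = median of test compound wells and 100% = reference inhibitor wells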
FBW7 act: human FBW7 E3 ligase activation, primary screen; Q969H0; normalized activity (activation), % at 26.1 µM; AID 1259310; 650,000 compounds, 0.13% hits; AlphaScreen FBW7–phospho-cyclin E peptide binding, activator screen; in the data active means normalized activity above about 1.9%;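 further: purified mutant Fbw7 with reduced substrate affinity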
MITF confirm: human MITF inhibition, confirmation | 4,700 compounds, 16% hits | shares compounds with MITF primary | AID 1259372 | inhibition, % at 2.6 µM | AlphaScreen MITF homodimerization, biotin/His-MITF beads;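 active means inhibition above a cutoff derived from the DMSO control wells, cut at about 28% in these data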;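 further: 0% = MITF dimer wells with DMSO only; inhibitors lower the bead chemiluminescence by keeping MITF from dimerizing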
AlphaScreen DR: counter-screen: compounds optically interfering with AlphaScreen; shares compounds with MITF primary; AlphaScreen optical interference counterscreen, cell-free; IC50, µM; 480 compounds, 6% hits; call rule not given here
AlphaScreen intf2: optically interferes with AlphaScreen signal. LysRS AlphaScreen counterscreen, signal interference, triplicate. AID 1259376. inhibition, % at 2.6 µM. 4,700 compounds, 7.6% hits. shares compounds with MITF primary;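 active means inhibition above a cutoff derived from the DMSO control wells, cut at about 30% in these data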
The depositor's hits bear a star; . = not tested or not shown. An excerpt weighted towards active compounds, which were near 3.5% of everything screened.

SMILES	GPR151 activ	MITF primary	TEAD-YAP block	FBW7 act	MITF confirm	AlphaScreen intf2	others
CCN(CC)CCCNC(=O)c1[nH]c(C)c(C(=O)NC2CCCCC2)c1C	-0.6	89.5*	4.9	-0.1	15.9	12.3
CCCNc1ccnc(Nc2ccc(-n3ccnc3)cc2)n1	0.5	-5.7	-25.8	0.0	.	.
COC(=O)[C@@H](NC(=O)c1cc(COc2c(F)cccc2F)on1)c1ccccc1	1.1	13.3	-1.4	-0.2	.	.
O=C(CSc1ccc(-c2ccccn2)nn1)Nc1ccccc1F	-4.8	52.0*	0.3	0.1	56.1*	88.5*
Cc1cccc(C)c1OCC(=O)Nc1ccc(F)cc1F	0.4	0.0	-5.5	-0.1	.	.
O=C1OC(c2ccc(-c3ccccc3)cc2)=N/C1=C\c1cccc(Cl)c1Cl	-0.3	6.2	-2.5	0.3	.	.
COc1cc(OC)cc(C(=O)N2CCN(Cc3ccccc3[N+](=O)[O-])CC2)c1	-1.8	61.0*	7.2	-0.3	-3.6	9.3
Cc1[nH]c(=O)[nH]c(=O)c1S(=O)(=O)N1CCC(c2ccccc2)C1 (configuration not stated)	1.7	11.9	-2.1	0.2	.	.
Cc1ccccc1CN1CCN(Cc2ccncc2)CC1	1.4	60.0*	-6.6	-0.1	-14.6	-0.2
Cc1ncc(CO)c(/C=N/NC(=S)Nc2ccc(Cl)cc2)c1O	-0.5	64.0*	9.1	-0.3	-15.3	21.4
Cc1cc(C(=O)N2CCN(CC(=O)c3cccs3)CC2)no1	0.5	61.3*	-3.7	0.0	7.1	11.7
Cc1ccc(C(=O)N/C(=C/c2ccc([N+](=O)[O-])o2)C(=O)O)cc1	0.9	70.2*	6.3	0.0	53.7*	4.5	AlphaScreen DR=>5.88
COc1ccccc1-n1c(=S)sc2c(=O)n(-c3ccccc3)c(SCC(=O)c3ccc(Cl)cc3)nc21	-0.1	67.7*	-8.8	0.5	-0.3	0.0
COc1ccccc1OCC(=O)Nc1nccs1	-8.1	3.6	15.1	-0.2	.	.
CN1[C@@H](C(=O)NC2CCCCC2)C[C@@H](c2ccco2)NS1(=O)=O	3.1	-7.5	-3.0	-0.2	.	.
COc1cccc2cc(C(=O)Nc3ccccc3)c(=Nc3ccc(F)cc3)oc12	-0.5	-0.2	-40.2	-0.2	.	.
CCOCCOC(=O)C1=C(C)NC2=C(C(=O)CC(c3ccc(Cl)cc3)C2)C1c1ccc(O)cc1 (configuration not stated)	-1.0	17.1	5.7	0.3	.	.
COc1cccc(CNC(=O)c2ccc3c(c2)NC(=O)C(CS(=O)(=O)Cc2ccccc2Cl)N3)c1 (configuration not stated)	0.8	-3.4	4.4	-0.1	.	.
Cc1ccc(-c2c(C)c(-c3ccccc3)nc(N)c2C#N)o1	-1.3	16.4	-15.5	0.7	.	.
CS(=O)(=O)Nc1ccc(C(=O)NCc2ccccn2)cc1	1.0	70.0*	-5.0	0.7	-5.7	-7.9
CC1=NN2C(=N)/C(=C/c3ccc(OCCOc4cc(C)ccc4C)cc3)C(=O)N=C2S1	0.5	2.8	-3.9	0.3	.	.
C=COCCCNc1ncnc2sc(-c3ccccc3)cc12	-1.2	60.9*	5.7	-0.1	6.7	8.4
Cc1nc2cc(NC(=O)NC3=NCCS3)ccc2n1C	-3.8	7.9	-28.6	0.1	.	.
CC(C)NC(=O)C1CCN(Cc2ccccc2Cl)CC1	0.0	53.8*	4.1	-0.2	-9.6	-5.6
Cc1ccc(-c2cc(C(F)(F)F)n3nc(C(=O)N4CCN(c5ccc(F)cc5)CC4)c(Cl)c3n2)cc1	-1.1	2.1	7.4	0.0	.	.
SMILES	GPR151 activ	MITF primary	TEAD-YAP block	FBW7 act	MITF confirm	AlphaScreen intf2	others
COc1cc(/C=C2/N=C(c3ccc(-c4ccccc4)cc3)OC2=O)cc(OC)c1OC	0.0	-3.8	-1.9	0.0	.	.
O=C1C2C3CCC(O3)C2C(=O)N1c1cccc([N+](=O)[O-])c1 (configuration not stated)	0.7	-8.0	0.3	-0.1	.	.
Cc1nc2ccc(S(=O)(=O)NC(CC(C)C)C(=O)N3CCCCCC3)cc2s1 (configuration not stated)	-0.9	12.0	6.7	-0.2	.	.
COc1cc(Nc2ccc(NC(=O)c3cccc(F)c3)cc2)nc(C)n1	1.1	56.8*	15.4	-0.1	-4.7	-6.0
O=C(CCn1nnc2ccccc21)N/N=C\c1cc([N+](=O)[O-])ccc1O	0.7	42.0	10.1	-0.3	.	.
CC(C)[C@@H]1NC(=O)[C@H]2CN(C(=O)NCc3ccccc3)CCN2C1=O	-0.9	80.5*	11.2	0.2	70.1*	-7.5	AlphaScreen DR=>6.48
C/C(=N/NC(=O)C(N)=O)c1ccc(NC(=O)C(F)(F)F)cc1	3.7	-17.4	-17.7	-0.1	.	.
Cc1ccc(N2C(=O)c3cccnc3C2Nc2ccccc2)cc1 (configuration not stated)	0.4	8.8	2.7	-0.2	.	.
O=C(NCC1CCCN(Cc2ccc(OCc3ccccc3)cc2)C1)c1cccnc1 (configuration not stated)	-0.6	50.6*	9.5	0.0	0.5	13.6
COc1cc2c(cc1OC)C(COc1ccc(F)cc1)N(C(=O)C1CC1)CC2 (configuration not stated)	-0.8	0.0	-12.4	-0.2	.	.
COc1ccc(OC)c(NC(=O)c2ccc(OC)c(I)c2)c1	0.7	7.8	-7.2	-0.1	.	.
Cc1ccc([N+](=O)[O-])c(OCCOCCN2CCN(Cc3ccccc3)CC2)c1	-0.2	70.1*	-4.7	-0.2	11.9	-0.4
CCNC(=O)[C@@H]1C[C@@H](NCc2cccc(O)c2)CN1Cc1ccc2ccccc2c1	-0.2	1.2	7.2	-0.2	.	.
Nc1nonc1-n1nnc(C(=O)N/N=C/c2cccs2)c1CN1CCc2ccccc21	1.5	-5.8	-1.0	-0.2	.	.
CN(C)CC(C)(C)CNCC(=O)Nc1ccc2c(c1)OC(F)(F)O2	1.6	55.5*	3.4	-0.1	-11.3	-1.8
COc1ccc(-c2cc(C(=O)NCC(C)C)no2)cc1OC	0.4	-3.6	-41.8	-0.1	.	.
OC(CNCCN1CCOCC1)COC1CCCc2ccccc21 (configuration not stated)	0.3	72.8*	7.2	-0.1	13.3	15.1
COc1ccc(S(=O)(=O)N2CCC(N3CCN(Cc4ccccc4)CC3)CC2)cc1	-0.1	78.5*	7.3	-0.1	-1.7	0.2
Cc1nc(C)n(-c2ccc(Nc3nccc(-c4ccc5ccccc5c4)n3)cc2)n1	-0.4	16.8	26.8	1.0	.	.
O=C(Nc1nc2c(s1)COc1ccccc1-2)C1CCCN1S(=O)(=O)c1ccc(Cl)cc1 (configuration not stated)	1.3	51.9*	8.4	-0.1	-0.3	-4.3
O=C(COC(=O)c1ccccc1Br)NCc1ccco1	-0.6	12.5	-5.6	-0.1	.	.
CC(=O)c1ccc(N2CCN(Cc3cccs3)CC2)cc1	0.3	55.8*	-19.2	-0.1	5.0	-0.1
CCSc1ncc(Cl)c(C(=O)NCCc2ccc(OC)c(OC)c2)n1	3.0	7.2	2.5	-0.1	.	.
CN(C)c1ccc(/C=N/NC(=O)c2cc(O)cc(O)c2)cc1	-1.6	21.7	2.1	0.7	.	.
NC(=O)c1cccc(-c2cccs2)c1	-0.2	66.2*	-12.4	0.3	57.0*	10.6	AlphaScreen DR=>6.74
COc1cc(NC(=O)c2cccc(-c3ccc(N4CCOCC4)nc3)c2)cc(OC)c1OC	-2.0	8.9	-42.3	0.1	.	.
